# Assay results published in PubChem BioAssay (EPA / NIEHS).
# Results filed as inconclusive are left out. More than one record can exist for a structure, and the calls need not agree. The source made the active and inactive calls. The calls were made as follows, unless noted: active = hit-call score of the fitted dose curve at least 0.9, where 1 is the maximum; inactive = score below 0.9.
# What was measured:
# [1] = ATG_Sox_CIS: Attagene CIS-FACTORIAL HepG2 Assay for human SRY-box transcription factor (SOX) (AID 2282960); conditions: HepG2 Attagene cis-factorial SOX reporter, mRNA; actives raise or lower the signal
# In short: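 Measures mRNA induction of a SOX1-associated reporter in HepG2 after 24 h dosing. Fluorescently labelled RT-PCR fragments are separated by capillary electrophoresis, and gain or loss relative to DMSO control is fitted.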
# [2] = target: Transcription factor Sp1 (Homo sapiens) (UniProt P08047); test: ATG_Sp1_CIS: Attagene CIS-FACTORIAL HepG2 Assay for human Specificity Protein 1 (Sp1) (AID 2282961); conditions: HepG2 Sp1 cis-reporter transcription, actives raise or lower the signal
# In short: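 Cells: HepG2, transiently transfected with cis-regulated multiplexed reporters. Exposure: 24 h. Detection: reporter transcripts amplified, fluorescently labeled, restriction-digested and sized by capillary electrophoresis. Analysis: bidirectional fit relative to DMSO.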
# [3] = ATG_SREBP_CIS: Attagene CIS-FACTORIAL HepG2 Assay for human Sterol Regulatory Element Binding (SREBP) (AID 2282962); conditions: HepG2 Attagene cis-factorial SREBP reporter, mRNA; actives raise or lower the signal
# In short: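 Endogenous SREBP activity read as cis-element-driven reporter transcript in transiently transfected HepG2, 24 h post-dosing; quantified via RT-PCR plus capillary electrophoresis of fluorescent fragments. Gain or loss of signal fitted relative to DMSO baseline.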
# [4] = target: Signal transducer and activator of transcription 3 (Homo sapiens) (UniProt P40763); test: ATG_STAT3_CIS: Attagene CIS-FACTORIAL HepG2 Assay for human Signal Transducer and Activator of Transcription 3 (STAT3) (AID 2282963); conditions: HepG2, Attagene cis-factorial STAT3 reporter transcription; actives raise or lower the signal
# In short: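 Cis-factorial format: endogenous transcription factors in HepG2 drive transfected reporter units. After 24 h treatment, reporter RNA was reverse-transcribed, amplified, FAM-labelled and HpaI-digested before CE analysis; activity scored in both directions against DMSO.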
# [5] = ATG_TCF_b_cat_CIS: Attagene CIS-FACTORIAL HepG2 Assay for human T-Cell-Factor with beta-catenin (TCF/b-cat) (AID 2282965); conditions: HepG2 TCF/beta-catenin cis-reporter transcription, actives raise or lower the signal
# In short: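 Measured: reporter mRNA in HepG2 transiently transfected with cis-promoter reporter units, 24 h after chemical addition. Fitting was bidirectional, DMSO as negative control.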
# [6] = ATG_TAL_CIS: Attagene CIS-FACTORIAL HepG2 Assay for human TAL Basal Promoter (AID 2282966); conditions: HepG2 Attagene cis-factorial TAL promoter reporter; actives raise or lower the signal;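 also: background control endpoint measuring basal TAL promoter reporter mRNA not a specific factor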
# In short: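 Background-control endpoint: basal TAL promoter reporter transcripts in transiently transfected HepG2, measured 24 h after dosing. Read-out by RT-PCR with fluorescent primer extension and capillary electrophoresis; gain or loss of signal fitted relative to DMSO.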
# [7] = ATG_TGFb_CIS: Attagene CIS-FACTORIAL HepG2 Assay for human Transforming Growth Factor (TGF) (AID 2282967); conditions: HepG2 Attagene CIS TGFb reporter, mRNA transcription; actives raise or lower the signal
# In short: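 Transcript-level reporter readout: HepG2 transfectants, 24 h exposure, RNA to cDNA, reporter-specific PCR, fluorescent primer extension, capillary sizing against ROX standards. Gain- or loss-of-signal relative to DMSO.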
# [8] = target: X-box-binding protein 1 (Homo sapiens) (UniProt P17861); test: ATG_Xbp1_CIS: Attagene CIS-FACTORIAL HepG2 Assay for human X-box Binding Protein 1 (XBP1) (AID 2282972); conditions: HepG2 XBP1 cis-element reporter, Attagene multiplex; actives raise or lower the signal
# In short: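 Reporter transcripts were quantified by RT-PCR with fluorescent primer extension and capillary electrophoresis after 24 h chemical exposure. Cells: transiently transfected HepG2 carrying cis-regulated reporter constructs; data fitted bidirectionally relative to DMSO.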
# [9] = ATG_M_19_TRANS: Attagene TRANS-FACTORIAL HepG2 Assay for M19 Transcription Factor (Internal Marker) (AID 2282974; active = hit-call score of the fitted dose curve at least 0.9, where 1 is the maximum); conditions: HepG2 Attagene TRANS-FACTORIAL M19 internal marker reporter
# In short: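 Reporter mRNA induction was measured in transfected HepG2 cells 24 h after dosing. Endpoint fitted upward relative to DMSO and serves as a background control within the multiplexed TRANS panel.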
# [10] = target: Estrogen-related receptor gamma (Homo sapiens) (UniProt P62508); test: ATG_ERRg_TRANS: Attagene TRANS-FACTORIAL HepG2 Assay for human Estrogen-Related Receptor gamma (ERRg) (AID 2282977; active = hit-call score of the fitted dose curve at least 0.9, where 1 is the maximum;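 also: hits increase reporter signal over DMSO so potencies reflect activators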); conditions: HepG2 Attagene TRANS reporter, ERRg transactivation
# In short: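 Exogenous NR-Gal4 chimera activity was assessed in HepG2 cells bearing transfected GAL4-UAS reporters. After 24 h dosing, total RNA underwent RT-PCR, fluorescent primer extension and HpaI digestion before capillary electrophoresis, with gain of signal scored against DMSO.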
# [11] = target: Bile acid receptor (Homo sapiens) (UniProt Q96RI1); test: ATG_FXR_TRANS: Attagene TRANS-FACTORIAL HepG2 Assay for Farnesoid X Receptor (FXR) (AID 2282979; active = hit-call score of the fitted dose curve at least 0.9, where 1 is the maximum;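 also: hits raise reporter mRNA above DMSO so AC50 marks FXR activation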); conditions: HepG2 Attagene TRANS FXR-GAL4 reporter transcription
# In short: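 Reporter transcripts from transfected HepG2 cells were measured 24 h after dosing, using RT-PCR with capillary electrophoresis of 6-FAM-labelled fragments. The read-out reflects activity of exogenous FXR-Gal4 chimera on GAL4-UAS units, with induction relative to DMSO.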
# [12] = target: Oxysterols receptor LXR-alpha (Homo sapiens) (UniProt Q13133); test: ATG_LXRa_TRANS: Attagene TRANS-FACTORIAL HepG2 Assay for human Liver X Receptor alpha (LXRa) (AID 2282980; active = hit-call score of the fitted dose curve at least 0.9, where 1 is the maximum); conditions: HepG2 Attagene TRANS reporter, LXRa transactivation
# In short: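 Chemical-induced reporter mRNA measured by RT-PCR with fluorescent labelling and capillary electrophoresis after 24 h dosing of transiently transfected HepG2 cells expressing exogenous NR-Gal4 chimeras; increases scored against DMSO baseline.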
# [13] = ATG_VDRE_CIS: Attagene CIS-FACTORIAL HepG2 Assay for human Vitamin D Receptor Element (VDRE) (AID 2282968); conditions: HepG2 VDRE cis-reporter transcription, actives raise or lower the signal
# In short: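 Measures endogenous factor activity through cis-element-driven reporter transcripts in transiently transfected HepG2. Cells are treated 24 h; reporter mRNA is quantified by RT-PCR and capillary electrophoresis; fitting is bidirectional.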
# [14] = target: Androgen receptor (Homo sapiens) (UniProt P10275); test: ATG_AR_TRANS: Attagene TRANS-FACTORIAL HepG2 Assay for human Androgen Receptor (AR) (AID 2282973; active = hit-call score of the fitted dose curve at least 0.9, where 1 is the maximum); conditions: HepG2 Attagene TRANS-FACTORIAL AR reporter transcription
# In short: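 Transcriptional activity of an exogenous AR–Gal4 fusion read as GAL4-UAS reporter transcript levels in transfected human HepG2 cells after 24 h dosing. Detection via RT-PCR, 6-FAM labelling, HpaI digest and capillary electrophoresis; increase over DMSO baseline.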
# [15] = ATG_GAL4_TRANS: Attagene TRANS-FACTORIAL HepG2 Assay for GAL4 (Internal Marker) (AID 2282976; active = hit-call score of the fitted dose curve at least 0.9, where 1 is the maximum); conditions: HepG2 Attagene TRANS GAL4 internal marker reporter
# In short: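 In transfected human HepG2 liver cells dosed 24 h, GAL4 reporter mRNA serves as a baseline marker. Detection by RT-PCR with fluorescent capillary electrophoresis, activity fitted upward relative to DMSO.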
# [16] = target: Glucocorticoid receptor (Homo sapiens) (UniProt P04150); test: ATG_GR_TRANS: Attagene TRANS-FACTORIAL HepG2 Assay for human Glucocorticoid Receptor (GR) (AID 2282978; active = hit-call score of the fitted dose curve at least 0.9, where 1 is the maximum;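 also: activators score as hits since higher reporter transcript over DMSO is fitted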); conditions: HepG2 Attagene TRANS GR reporter, mRNA transcription
# In short: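 Reporter transcript levels, detected by fluorescence after RT-PCR and capillary electrophoresis, served as the endpoint. HepG2 cells bearing transfected GAL4-UAS reporters responsive to NR-GAL4 chimeras were incubated with compound 24 h; DMSO defined baseline.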
# [17] = target: Nuclear receptor subfamily 1 group I member 3 (Homo sapiens) (UniProt Q14994); test: ATG_CAR_TRANS: Attagene TRANS-FACTORIAL HepG2 Assay for human Constitutive Androstane Receptor (CAR) (AID 2282969; active = hit-call score of the fitted dose curve at least 0.9, where 1 is the maximum;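 also: activators raise reporter mRNA above DMSO so AC50 marks induction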); conditions: HepG2 Attagene TRANS-FACTORIAL CAR reporter
# In short: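 Signal is reporter mRNA induction relative to DMSO, measured 24 h after dosing by RT-PCR with fluorescent primer extension and capillary electrophoresis. Human HepG2 liver cells carried transiently transfected chimeric NR-Gal4/GAL4-UAS reporter constructs.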
# [18] = target: Estrogen receptor (Homo sapiens) (UniProt P03372); test: ATG_ERa_TRANS: Attagene TRANS-FACTORIAL HepG2 Assay for human Estrogen Receptor alpha (ERa) (AID 2282970; active = hit-call score of the fitted dose curve at least 0.9, where 1 is the maximum); conditions: HepG2 Attagene TRANS ERa GAL4 reporter, mRNA
# In short: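 Reporter transcripts were measured 24 h after dosing by RT-PCR with fluorescent primer extension and capillary electrophoresis. The system is transiently transfected HepG2 expressing exogenous NR-Gal4 chimeras driving GAL4-UAS reporters; DMSO is the baseline.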
# [19] = target: Steroid hormone receptor ERR1 (Homo sapiens) (UniProt P11474); test: ATG_ERRa_TRANS: Attagene TRANS-FACTORIAL HepG2 Assay for human Estrogen-Related Receptor alpha (ERRa) (AID 2282971; active = hit-call score of the fitted dose curve at least 0.9, where 1 is the maximum); conditions: HepG2 Attagene TRANS reporter, ERRa transactivation
# In short: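 Reporter transcripts from ERRa-Gal4 chimera activity measured in transiently transfected human HepG2 cells 24 hours after dosing, using RT-PCR with 6-FAM primer extension, HpaI digestion and capillary electrophoresis; DMSO is baseline.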
# [20] = ATG_TA_CIS: Attagene CIS-FACTORIAL HepG2 Assay for human TA Basal Promoter (AID 2282964); conditions: HepG2 Attagene CIS-factorial TA basal promoter reporter; actives raise or lower the signal
# In short: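 Multiplexed mRNA reporter assay, HepG2, 24 h. Reporter cDNA amplified, 6-FAM primer-extended, HpaI-cut, CE-sized; DMSO = negative control and baseline.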
# Glucocorticoid receptor (Homo sapiens), sequence (P04150 whole entry, looked up, the tested form may be a part): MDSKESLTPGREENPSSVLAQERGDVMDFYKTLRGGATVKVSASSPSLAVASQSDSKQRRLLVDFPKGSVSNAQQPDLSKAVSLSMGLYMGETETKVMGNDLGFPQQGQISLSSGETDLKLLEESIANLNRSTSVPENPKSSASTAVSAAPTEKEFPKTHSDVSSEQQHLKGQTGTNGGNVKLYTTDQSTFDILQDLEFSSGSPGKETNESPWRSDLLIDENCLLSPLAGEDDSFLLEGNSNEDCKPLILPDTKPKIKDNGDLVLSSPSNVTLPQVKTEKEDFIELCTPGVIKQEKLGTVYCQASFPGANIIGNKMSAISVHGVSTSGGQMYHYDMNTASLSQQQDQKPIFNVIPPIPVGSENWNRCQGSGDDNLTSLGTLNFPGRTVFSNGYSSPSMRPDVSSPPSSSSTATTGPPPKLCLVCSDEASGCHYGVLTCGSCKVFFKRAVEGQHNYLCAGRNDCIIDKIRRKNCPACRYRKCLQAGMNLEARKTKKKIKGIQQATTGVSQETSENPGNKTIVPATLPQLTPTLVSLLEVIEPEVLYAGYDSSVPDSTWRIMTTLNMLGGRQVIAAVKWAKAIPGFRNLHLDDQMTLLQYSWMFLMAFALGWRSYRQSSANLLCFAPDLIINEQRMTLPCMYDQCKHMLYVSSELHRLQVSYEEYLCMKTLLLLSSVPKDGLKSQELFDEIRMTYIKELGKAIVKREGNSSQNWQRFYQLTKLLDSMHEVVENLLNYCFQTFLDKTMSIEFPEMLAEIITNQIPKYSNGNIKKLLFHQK
# Nuclear receptor subfamily 1 group I member 3 (Homo sapiens), sequence (Q14994 whole entry, looked up, the tested form may be a part): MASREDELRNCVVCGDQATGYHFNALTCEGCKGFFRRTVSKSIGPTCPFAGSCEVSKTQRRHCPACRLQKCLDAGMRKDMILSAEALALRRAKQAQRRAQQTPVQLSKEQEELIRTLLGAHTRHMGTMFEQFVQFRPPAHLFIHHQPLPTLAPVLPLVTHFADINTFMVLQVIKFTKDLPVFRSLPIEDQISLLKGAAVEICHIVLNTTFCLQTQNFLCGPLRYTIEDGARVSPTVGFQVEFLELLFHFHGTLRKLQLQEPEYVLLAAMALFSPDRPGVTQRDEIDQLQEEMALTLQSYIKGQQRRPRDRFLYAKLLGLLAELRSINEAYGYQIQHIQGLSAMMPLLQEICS
# Transcription factor Sp1 (Homo sapiens), sequence (P08047 whole entry, looked up): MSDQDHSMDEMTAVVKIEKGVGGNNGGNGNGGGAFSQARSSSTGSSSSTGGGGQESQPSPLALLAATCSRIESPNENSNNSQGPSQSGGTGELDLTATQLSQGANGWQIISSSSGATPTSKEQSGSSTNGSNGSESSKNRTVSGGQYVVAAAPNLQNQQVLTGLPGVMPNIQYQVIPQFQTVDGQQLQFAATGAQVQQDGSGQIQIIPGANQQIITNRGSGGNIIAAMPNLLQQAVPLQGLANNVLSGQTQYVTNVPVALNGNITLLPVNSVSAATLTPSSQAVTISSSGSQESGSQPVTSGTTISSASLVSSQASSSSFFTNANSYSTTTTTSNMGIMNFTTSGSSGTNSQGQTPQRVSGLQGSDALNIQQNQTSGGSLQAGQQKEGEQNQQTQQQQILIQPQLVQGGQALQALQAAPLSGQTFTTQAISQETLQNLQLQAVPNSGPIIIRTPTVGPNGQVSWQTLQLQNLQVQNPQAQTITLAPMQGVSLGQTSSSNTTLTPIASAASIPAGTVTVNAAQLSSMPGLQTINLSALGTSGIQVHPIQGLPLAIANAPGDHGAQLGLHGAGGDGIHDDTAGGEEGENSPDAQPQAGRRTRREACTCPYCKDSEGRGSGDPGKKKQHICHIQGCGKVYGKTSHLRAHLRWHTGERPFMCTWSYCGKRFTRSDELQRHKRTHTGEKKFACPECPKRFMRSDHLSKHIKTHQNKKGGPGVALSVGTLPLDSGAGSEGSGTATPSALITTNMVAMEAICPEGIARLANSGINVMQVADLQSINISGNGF
# Oxysterols receptor LXR-alpha (Homo sapiens), sequence (Q13133 whole entry, looked up, the tested form may be a part): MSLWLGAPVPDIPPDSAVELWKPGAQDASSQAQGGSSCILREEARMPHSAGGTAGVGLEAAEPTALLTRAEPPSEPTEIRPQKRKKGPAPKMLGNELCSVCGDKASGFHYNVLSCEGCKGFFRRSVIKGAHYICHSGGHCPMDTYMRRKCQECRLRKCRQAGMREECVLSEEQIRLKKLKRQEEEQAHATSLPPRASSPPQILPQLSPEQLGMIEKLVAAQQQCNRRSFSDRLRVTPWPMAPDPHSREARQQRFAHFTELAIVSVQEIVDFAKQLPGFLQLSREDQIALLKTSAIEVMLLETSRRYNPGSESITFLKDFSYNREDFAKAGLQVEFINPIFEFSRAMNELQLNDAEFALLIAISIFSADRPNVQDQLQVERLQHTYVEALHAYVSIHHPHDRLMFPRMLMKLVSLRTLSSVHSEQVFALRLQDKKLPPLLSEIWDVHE
# Signal transducer and activator of transcription 3 (Homo sapiens), sequence (P40763 whole entry, looked up): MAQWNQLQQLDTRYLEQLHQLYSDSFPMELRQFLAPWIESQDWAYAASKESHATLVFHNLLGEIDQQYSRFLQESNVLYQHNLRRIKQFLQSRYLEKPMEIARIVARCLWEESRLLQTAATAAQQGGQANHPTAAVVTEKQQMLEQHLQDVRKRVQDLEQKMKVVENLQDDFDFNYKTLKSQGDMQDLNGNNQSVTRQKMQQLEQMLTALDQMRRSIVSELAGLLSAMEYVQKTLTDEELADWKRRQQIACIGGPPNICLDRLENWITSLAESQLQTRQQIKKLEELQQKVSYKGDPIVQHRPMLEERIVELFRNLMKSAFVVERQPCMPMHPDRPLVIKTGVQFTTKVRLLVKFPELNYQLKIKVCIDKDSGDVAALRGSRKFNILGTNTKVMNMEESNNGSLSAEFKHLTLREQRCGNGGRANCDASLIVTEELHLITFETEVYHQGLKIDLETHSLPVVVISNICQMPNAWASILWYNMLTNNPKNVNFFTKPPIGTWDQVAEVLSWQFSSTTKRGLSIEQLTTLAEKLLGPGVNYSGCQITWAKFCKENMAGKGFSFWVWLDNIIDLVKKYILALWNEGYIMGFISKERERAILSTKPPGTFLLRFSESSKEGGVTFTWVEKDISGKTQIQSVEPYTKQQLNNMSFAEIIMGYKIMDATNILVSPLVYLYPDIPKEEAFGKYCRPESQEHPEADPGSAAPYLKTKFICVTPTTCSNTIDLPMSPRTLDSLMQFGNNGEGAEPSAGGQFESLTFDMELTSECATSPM
# Bile acid receptor (Homo sapiens), sequence (Q96RI1 whole entry, looked up, the tested form may be a part): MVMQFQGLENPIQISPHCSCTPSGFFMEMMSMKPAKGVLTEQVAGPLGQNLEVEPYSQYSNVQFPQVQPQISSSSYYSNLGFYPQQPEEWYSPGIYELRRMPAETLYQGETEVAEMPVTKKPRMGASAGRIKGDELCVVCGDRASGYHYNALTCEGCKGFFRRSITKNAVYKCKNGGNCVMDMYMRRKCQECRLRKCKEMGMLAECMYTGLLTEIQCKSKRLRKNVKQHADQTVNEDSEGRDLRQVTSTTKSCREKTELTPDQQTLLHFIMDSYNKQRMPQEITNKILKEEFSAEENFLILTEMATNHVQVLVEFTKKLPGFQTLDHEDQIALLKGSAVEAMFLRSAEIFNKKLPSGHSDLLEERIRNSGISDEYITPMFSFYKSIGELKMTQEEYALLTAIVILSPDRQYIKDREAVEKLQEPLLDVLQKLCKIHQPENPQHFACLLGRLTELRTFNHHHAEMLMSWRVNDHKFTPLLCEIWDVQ
# Estrogen receptor (Homo sapiens), sequence (P03372 whole entry, looked up, the tested form may be a part): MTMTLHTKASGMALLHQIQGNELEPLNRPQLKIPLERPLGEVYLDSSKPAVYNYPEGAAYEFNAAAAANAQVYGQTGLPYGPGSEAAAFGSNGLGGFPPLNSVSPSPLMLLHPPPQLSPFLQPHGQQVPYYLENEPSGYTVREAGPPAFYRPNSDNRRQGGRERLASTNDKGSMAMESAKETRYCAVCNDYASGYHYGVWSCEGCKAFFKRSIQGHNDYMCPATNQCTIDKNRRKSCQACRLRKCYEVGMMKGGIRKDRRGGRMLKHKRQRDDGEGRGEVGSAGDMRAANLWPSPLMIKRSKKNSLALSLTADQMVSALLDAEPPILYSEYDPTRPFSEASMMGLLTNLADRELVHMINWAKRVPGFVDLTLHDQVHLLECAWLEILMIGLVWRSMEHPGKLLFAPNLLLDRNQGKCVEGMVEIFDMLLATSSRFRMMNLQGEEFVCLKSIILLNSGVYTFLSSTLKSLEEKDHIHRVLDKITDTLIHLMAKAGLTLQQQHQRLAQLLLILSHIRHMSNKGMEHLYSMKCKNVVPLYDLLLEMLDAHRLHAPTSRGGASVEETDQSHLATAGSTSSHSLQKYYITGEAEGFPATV
# Estrogen-related receptor gamma (Homo sapiens), sequence (P62508 whole entry, looked up, the tested form may be a part): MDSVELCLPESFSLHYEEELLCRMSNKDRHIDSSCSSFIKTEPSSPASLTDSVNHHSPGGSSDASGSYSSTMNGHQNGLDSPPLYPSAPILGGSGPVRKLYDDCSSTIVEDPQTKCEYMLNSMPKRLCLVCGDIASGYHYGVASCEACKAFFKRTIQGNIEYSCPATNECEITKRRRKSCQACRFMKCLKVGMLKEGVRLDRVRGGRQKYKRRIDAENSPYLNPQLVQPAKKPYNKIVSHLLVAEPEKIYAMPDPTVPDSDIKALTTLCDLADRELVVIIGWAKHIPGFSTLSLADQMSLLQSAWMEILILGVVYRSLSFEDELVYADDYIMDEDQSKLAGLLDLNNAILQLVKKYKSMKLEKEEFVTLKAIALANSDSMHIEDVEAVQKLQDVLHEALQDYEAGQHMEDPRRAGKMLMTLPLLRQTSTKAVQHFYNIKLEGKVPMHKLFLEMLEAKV
# X-box-binding protein 1 (Homo sapiens), sequence (P17861 whole entry, looked up): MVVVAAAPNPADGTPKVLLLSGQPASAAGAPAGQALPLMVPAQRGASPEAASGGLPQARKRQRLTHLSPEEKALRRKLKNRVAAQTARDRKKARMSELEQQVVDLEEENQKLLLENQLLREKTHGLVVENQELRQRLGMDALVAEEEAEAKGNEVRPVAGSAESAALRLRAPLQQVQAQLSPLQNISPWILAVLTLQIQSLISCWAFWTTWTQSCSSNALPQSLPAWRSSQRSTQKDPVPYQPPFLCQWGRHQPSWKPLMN
compound,measurement,setting,value
COC(=O)Nc1cccc(OC(=O)Nc2cccc(C)c2)c1,outcome,[1],inactive
same,outcome,[2],inactive
same,outcome,[3],inactive
same,outcome,[4],inactive
same,outcome,[5],inactive
same,outcome,[6],inactive
same,outcome,[7],inactive
same,outcome,[8],inactive
same,outcome,[9],inactive
same,outcome,[10],inactive
same,outcome,[11],inactive
same,outcome,[12],inactive
BrCC(Br)c1ccccc1 (configuration not stated),outcome,[1],inactive
same,outcome,[2],inactive
same,outcome,[3],inactive
same,outcome,[4],inactive
same,outcome,[5],inactive
same,outcome,[6],inactive
same,outcome,[7],inactive
same,outcome,[13],inactive
same,outcome,[8],inactive
same,outcome,[14],inactive
same,outcome,[15],inactive
same,outcome,[16],inactive
same,outcome,[11],inactive
Cc1ccc(OP(=O)(Oc2ccc(C)cc2C)Oc2ccc(C)cc2C)c(C)c1,outcome,[1],inactive
same,AC50,[2],26.2 µM (active)
same,outcome,[3],inactive
same,outcome,[4],inactive
same,outcome,[6],inactive
same,outcome,[7],inactive
same,AC50,[13],0.534 µM (active)
same,outcome,[17],inactive
same,outcome,[18],inactive
same,outcome,[19],inactive
same,outcome,[9],inactive
same,outcome,[15],inactive
same,outcome,[10],inactive
same,outcome,[11],inactive
O=C1C[C@@H]2OCC=C3CN4CC[C@]56c7ccccc7N1[C@H]5[C@H]2[C@H]3C[C@H]46,outcome,[1],inactive
same,outcome,[2],inactive
same,outcome,[3],inactive
same,outcome,[4],inactive
same,outcome,[6],inactive
same,outcome,[7],inactive
same,outcome,[8],inactive
same,outcome,[9],inactive
same,outcome,[15],inactive
same,outcome,[12],inactive
CC(C)(c1ccc(O)c(-c2ccccc2)c1)c1ccc(O)c(-c2ccccc2)c1,outcome,[1],inactive
same,outcome,[2],inactive
same,outcome,[4],inactive
same,outcome,[20],inactive
same,outcome,[5],inactive
same,outcome,[6],inactive
same,outcome,[7],inactive
same,AC50,[13],2.93 µM (active)
same,outcome,[17],inactive
same,outcome,[18],inactive
same,AC50,[8],4.92 µM (active)
same,outcome,[16],inactive
same,outcome,[11],inactive
CC(C)(C)c1ccccc1O,AC50,[1],100 µM (active)
same,outcome,[2],inactive
same,AC50,[3],163 µM (active)
same,outcome,[4],inactive
same,outcome,[6],inactive
same,outcome,[7],inactive
same,AC50,[13],129 µM (active)
same,outcome,[17],inactive
same,AC50,[8],165 µM (active)
same,outcome,[9],inactive
Nc1ccc(N)cc1,outcome,[1],inactive
same,outcome,[2],inactive
same,outcome,[4],inactive
same,outcome,[20],inactive
same,AC50,[5],27.7 µM (active)
same,outcome,[5],inactive
same,outcome,[6],inactive
same,AC50,[7],23.8 µM (active)
same,outcome,[7],inactive
same,outcome,[13],inactive
same,outcome,[17],inactive
same,outcome,[9],inactive
same,outcome,[15],inactive
same,outcome,[11],inactive
same,outcome,[12],inactive
C[N+](C)(C)Cc1ccccc1,outcome,[1],inactive
same,outcome,[2],inactive
same,outcome,[3],inactive
same,outcome,[4],inactive
same,outcome,[5],inactive
same,outcome,[6],inactive
same,outcome,[7],inactive
same,outcome,[18],inactive
same,outcome,[8],inactive
same,outcome,[9],inactive
same,outcome,[15],inactive
same,outcome,[11],inactive
same,outcome,[12],inactive
C[CH2][Hg][S]c1ccccc1C(=O)O,AC50,[1],2.56 µM (active)
same,AC50,[2],1.51 µM (active)
same,AC50,[3],2.66 µM (active)
same,outcome,[4],inactive
same,AC50,[5],6.54 µM (active)
same,AC50,[6],1.87 µM (active)
same,outcome,[7],inactive
same,AC50,[13],3 µM (active)
same,outcome,[17],inactive
same,AC50,[8],2.7 µM (active)
same,outcome,[10],inactive
same,outcome,[16],inactive
same,outcome,[12],inactive
N#CCC#N,outcome,[1],inactive
same,outcome,[2],inactive
same,outcome,[3],inactive
same,outcome,[4],inactive
same,outcome,[5],inactive
same,outcome,[6],inactive
same,outcome,[7],inactive
same,outcome,[13],inactive
same,outcome,[16],inactive
